Each structure is given as a SMILES string. Inconclusive results are not listed. A call without a number means that no potency is given here. The source made the active and inactive calls. Unless noted, calls come from the whole dose curve; as a rule, active = well fitted activation curve with a large enough effect in the main read-out, with a control signal flat (not every such curve was filed as active); inconclusive = small, poorly fitted or top-dose-only effect, or effect the other way, or a change in a side signal; inactive = flat fitted curve, though single readings scatter.

Consider 29 compounds from PubChem BioAssay (NCATS).

3',5'-cyclic-AMP phosphodiesterase 4B (Homo sapiens), sequence (Q07343 whole entry, looked up): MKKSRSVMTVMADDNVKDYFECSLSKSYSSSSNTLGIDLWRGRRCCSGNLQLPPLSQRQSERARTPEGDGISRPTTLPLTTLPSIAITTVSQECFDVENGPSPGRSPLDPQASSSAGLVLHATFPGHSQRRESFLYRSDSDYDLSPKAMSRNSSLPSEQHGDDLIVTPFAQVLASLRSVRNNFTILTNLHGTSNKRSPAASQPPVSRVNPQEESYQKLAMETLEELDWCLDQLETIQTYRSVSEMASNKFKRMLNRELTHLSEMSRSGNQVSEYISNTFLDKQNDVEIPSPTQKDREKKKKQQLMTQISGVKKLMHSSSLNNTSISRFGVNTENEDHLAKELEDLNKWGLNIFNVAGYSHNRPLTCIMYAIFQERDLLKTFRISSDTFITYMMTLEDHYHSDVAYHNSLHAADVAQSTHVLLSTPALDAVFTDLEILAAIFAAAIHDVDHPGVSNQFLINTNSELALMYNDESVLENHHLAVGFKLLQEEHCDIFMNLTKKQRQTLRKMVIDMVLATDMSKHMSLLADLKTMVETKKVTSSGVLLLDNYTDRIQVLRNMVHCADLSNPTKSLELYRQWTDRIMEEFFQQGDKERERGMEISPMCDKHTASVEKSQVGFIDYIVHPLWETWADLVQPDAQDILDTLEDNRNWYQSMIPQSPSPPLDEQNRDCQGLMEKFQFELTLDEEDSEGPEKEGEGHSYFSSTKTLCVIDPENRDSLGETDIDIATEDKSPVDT

For the first test, the target named is Mitogen-activated protein kinase 10 (Mus musculus) (UniProt Q61831). The experiment in a line: JNK3 AlphaScreen Assay (AID 530; active = well fitted curve in either direction with a large enough effect, not every such curve was filed as active;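 note: kinase came from lysate of stimulated human HepG2 cells; signal reports phosphorylation of biotinylated GST-cJun 1-79 at Ser73 with 10 µM ATP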). The following applies: JNK3 lysate, c-Jun phosphorylation; series mostly up to 57.1 µM. Put shortly:
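JNK3 came from HepG2 lysates pre-activated with IL-1beta and TNF-alpha and phosphorylated biotinylated GST-cJun (1-79) at 10 uM ATP, pH 7.6, room temperature. Compounds were titrated. AlphaScreen signal used anti-phospho-cJun (Ser73) antibody.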
(In general: Bead proximity is the source of the signal in Alpha formats.)
As for `CCCN(CCC)[C@@H]1CCc2ccc(O)cc2C1`, the compound was classed as inactive. Take `CC1=NN=C(c2ccc(N)cc2)c2cc3c(cc2C1)OCO3`: the result was inactive. Same read-out and setting: the same measure for `COC(=O)[C@@H](N)CCCN=C(N)N[N+](=O)[O-]`: “inactive”; for `CCCCc1ccc(C(=O)O)nc1`: “inactive”; for `NC(=NCCC[C@H](N)C(=O)O)N[N+](=O)[O-]`: “inactive”.

Consider `CNCCc1ccc(O)c(O)c1`, for which the compound was classed as inactive. Still for that read-out and setting: the same measure for `NCCc1c[nH]c2ccccc12`: “inactive”; for `CC(C)Oc1cccnc1N(C)C1CCN(Cc2ccccc2)CC1`: “inactive”; for `CC(=O)NCCc1c[nH]c2ccccc12`: “inactive”.

As for `CCCN1CCC[C@H](c2cccc(O)c2)C1`, the compound was called inactive. For `Cc1c(C(=O)c2cccc3ccccc23)c2cccc3c2n1[C@H](CN1CCOCC1)CO3`, the result was inactive.

The next test concerns the target 3',5'-cyclic-AMP phosphodiesterase 4B (Homo sapiens) (UniProt Q07343). In words: qHTS Assay for Inhibitors of PDE-IV (AID 607). Note: potency is the fitted concentration of half-maximal effect. To be noted: HEK293 ACTOne CNG channel cells, membrane potential fluorescence; series mostly up to 22.9 µM. Put shortly: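 ACTOne HEK293 cells carry a modified cAMP-gated CNG channel and express endogenous PDE4; plated 1000 cells/well, compounds up to 22.9 uM final. Membrane-potential dye fluorescence (ex 535/em 590) was read; parental cells received 10 uM forskolin + 100 uM RO 20-1724.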
On the technique in general: In qHTS, concentration-response curves come from the screen itself.
As for `Cn1cnc(CCN)c1`, the Potency result is “inactive”.

On to `O=C(O)CC[N+](=O)[O-]`, for which the Potency entry was “inactive”. With `CCCN1CCO[C@@H]2c3cc(O)ccc3OC[C@H]21`, the Potency result was “inactive”. Take `CNCCc1c[nH]c2ccc(O)cc12`: the Potency result was “inactive”. Turning to `S=C(NC1CCCCC1)N1CCC(c2cnc[nH]2)CC1`, the Potency entry is “inactive”. On the same count and under the same terms, then `CCCN(CCC)[C@@H]1CCc2ccc(O)cc2C1`, with “inactive”; and `CC1=NN=C(c2ccc(N)cc2)c2cc3c(cc2C1)OCO3`, with “inactive”.

With `NCc1cc(=O)[nH]o1`, the Potency result is “inactive”.

For `O=C(O)Cc1cnc[nH]1`, the Potency entry was “inactive”.

Consider `CCCCc1ccc(C(=O)O)nc1`, for which the Potency result is “inactive”. Same read-out and setting: the same measure for `CNCCc1ccc(O)c(O)c1`: “inactive”; for `C[C@@H]1O[C@H](C[N+](C)(C)C)C[C@H]1O`: 3160 nM (active). The same measure, in the same setting: the same measure for `NCCc1c[nH]c2ccccc12`: “inactive”; for `c1ccc(CCCN2CCN(CCOC(c3ccccc3)c3ccccc3)CC2)cc1`: “inactive”. Turning to `CCOC(=O)c1cncn1[C@H](C)c1ccccc1`, the Potency result is “inactive”. On the same count and under the same terms, then `O=c1cccc2n1CC1CNC[C@H]2C1`, with “inactive”; and `CC(C)Oc1cccnc1N(C)C1CCN(Cc2ccccc2)CC1`, with “inactive”; and `C[C@@H](N)Cc1cnc[nH]1`, with “inactive”. With `CC(=O)NCCc1c[nH]c2ccccc12`, the Potency entry is “inactive”. On to `O=C1CCCN1CC#CCN1CCCC1`, for which the Potency entry is “inactive”. As for `CCCN1CCC[C@H](c2cccc(O)c2)C1`, the Potency result was “inactive”. For the compound `Cc1c(C(=O)c2cccc3ccccc23)c2cccc3c2n1[C@H](CN1CCOCC1)CO3`, the Potency result is “inactive”. Still for that read-out and setting: the same measure for `CC(=O)OCC1=C(C(=O)O)N2C(=O)[C@@H](N)[C@@H]2SC1`: “inactive”; for `CN[C@@H]1C[C@@H](c2ccc(Cl)c(Cl)c2)c2ccccc21`: “inactive”. Same read-out and setting: the same measure for `NCCc1c[nH]c2ccc(O)cc12`: “inactive”; for `Cc1nccc2c1[nH]c1ccccc12`: “inactive”; for `C#CCOC(=O)C1=CCCN(C)C1`: 398 nM (active).
